Eight compounds from PubChem BioAssay can be followed below.

Molecules are shown by their SMILES. The source made the active and inactive calls.

One test concerns the target Albumin (Bos taurus) (UniProt P02769). Kind of test: bovine serum albumin binders on microarray, profiling panel, artefact control for SMM control protein annotation, biochemical, small-molecule microarray, Alexa647 label, 635/667 nm fluorescence (AID 1118).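 Note: score merges 667 nm emission intensity and signal-to-noise per printed compound spot.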 The settings on record: BSA-A647 binding, fluorescence 635 nm, higher = more signal.
The nature of test [1]: small-molecule microarray binders of probe aXIP, primary screen, biochemical, NeuroSMM set, 635/667 nm fluorescence (AID 1119).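 Note: probe is the protein aXip251-270 applied at 1 µg/mL to compound-printed slides; binding of probe to printed compounds measured as 667 nm fluorescence plus signal to noise.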 To be noted: higher = more signal, called active from +8 up or from −8 down.
Test [2] in a line: small-molecule binders of probe aNOTCH3, primary screen, biochemical, small-molecule microarray, 635/667 nm fluorescence (AID 1120).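 Note: probe is a biotin-tagged antibody raised against NOTCH3 rather than NOTCH3 protein; score merges spot fluorescence near 667 nm with spot signal to noise.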 The settings on record: higher = more signal.
Test [3] can be described thus: small-molecule binders of probe aNOTCH2, primary screen, biochemical, small-molecule microarray, 635/667 nm fluorescence (AID 1121).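 Note: score merges feature fluorescence read at 667 nm with its signal to noise.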 To be noted: higher = more signal.
For test [4], the target named is Carbonic anhydrase 2 (Homo sapiens) (UniProt P00918). Kind of test: CAII small-molecule binders, profiling panel, biochemical, small-molecule microarray, Alexa647-labelled CAII (AID 1122). To be noted: CAII-A647 binding fluorescence, higher = more signal.
Test [5] is described as follows: COS7 lysate on small-molecule microarray, probe aHis, 635 nm (AID 1123).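 Note: z-score combines 667nm fluorescence intensity with signal-to-noise per printed compound spot.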 To be noted: COS7 cell lysate, fluorescence, higher = more signal.
A short description of test [6]: compound binding in COS7 lysate, probe aLAP1, primary screen, cell lysate, small-molecule microarray (AID 1124).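 Note: lysate comes from COS7 cells expressing LAP1 and is applied at 0.3 µg/mL; score merges spot fluorescence near 667 nm with signal-to-noise over triplicate slides.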 The settings on record: probe aLAP1, fluorescence, higher = more signal.
The next test concerns Sam68 (KHDRBS1). Kind of test: Sam68 small-molecule binders, primary screen, biochemical, small-molecule microarray, 635 nm fluorescence (AID 1125).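 Note: score merges 667 nm channel intensity with signal to noise over triplicate slides.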 To be noted: small-molecule microarray binding, higher = more signal.
Test [7] has as its system Chordin-like protein 2 (CHRDL2). Put plainly: CHRDL2 small-molecule binders, primary screen, biochemical, small-molecule microarray, 635 nm fluorescence (AID 1126).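 Note: printed compound slides probed with Chrdl2 protein at 4 µg/mL for 1 h at 4 C; score merges 667 nm emission intensity with signal to noise over three replicate slides.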 To be noted: small-molecule microarray binding, fluorescence 635 nm; higher = more signal.
Test [8] addresses Concanavalin-A (Canavalia ensiformis) (UniProt P02866). Put plainly: ConA small-molecule binders, primary screen, artefact control for SMM control protein annotation, biochemical, small-molecule microarray, Alexa647 label, 635 nm (AID 1127).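 Note: z combines 667 nm emission intensity with signal-to-noise across three replicate slides.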 The settings on record: ConA-A647 binding fluorescence, higher = more signal.
The nature of test [9]: anti-His antibody binders, primary screen, artefact control for SMM control protein annotation, biochemical, small-molecule microarray, 635 nm fluorescence (AID 1128).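 Note: score merges feature fluorescence with signal-to-noise for each printed compound spot.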 To be noted: anti-His Alexa647 antibody binding, higher = more signal.
Test [10] relates to Human papillomavirus type 1a E7 protein (residues 1-88). Put plainly: HPV1a E7 small-molecule binders, primary screen, biochemical, small-molecule microarray, residues 1-88, 635 nm (AID 1129). To be noted: small-molecule microarray binding, fluorescence 635 nm; higher = more signal.
The target in test [11] is Focal adhesion kinase 1 (Homo sapiens) (UniProt Q05397). Put plainly: small-molecule microarray binders of FAK, primary screen, biochemical, 635/667 nm fluorescence, BSA, DTT (AID 1130).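 Note: composite of spot emission at 667 nm and signal to noise over triplicate slides.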 The settings on record: PTK2 binding, 635 nm fluorescence, higher = more signal.
Focal adhesion kinase 1 (Homo sapiens), sequence (Q05397 whole entry, looked up): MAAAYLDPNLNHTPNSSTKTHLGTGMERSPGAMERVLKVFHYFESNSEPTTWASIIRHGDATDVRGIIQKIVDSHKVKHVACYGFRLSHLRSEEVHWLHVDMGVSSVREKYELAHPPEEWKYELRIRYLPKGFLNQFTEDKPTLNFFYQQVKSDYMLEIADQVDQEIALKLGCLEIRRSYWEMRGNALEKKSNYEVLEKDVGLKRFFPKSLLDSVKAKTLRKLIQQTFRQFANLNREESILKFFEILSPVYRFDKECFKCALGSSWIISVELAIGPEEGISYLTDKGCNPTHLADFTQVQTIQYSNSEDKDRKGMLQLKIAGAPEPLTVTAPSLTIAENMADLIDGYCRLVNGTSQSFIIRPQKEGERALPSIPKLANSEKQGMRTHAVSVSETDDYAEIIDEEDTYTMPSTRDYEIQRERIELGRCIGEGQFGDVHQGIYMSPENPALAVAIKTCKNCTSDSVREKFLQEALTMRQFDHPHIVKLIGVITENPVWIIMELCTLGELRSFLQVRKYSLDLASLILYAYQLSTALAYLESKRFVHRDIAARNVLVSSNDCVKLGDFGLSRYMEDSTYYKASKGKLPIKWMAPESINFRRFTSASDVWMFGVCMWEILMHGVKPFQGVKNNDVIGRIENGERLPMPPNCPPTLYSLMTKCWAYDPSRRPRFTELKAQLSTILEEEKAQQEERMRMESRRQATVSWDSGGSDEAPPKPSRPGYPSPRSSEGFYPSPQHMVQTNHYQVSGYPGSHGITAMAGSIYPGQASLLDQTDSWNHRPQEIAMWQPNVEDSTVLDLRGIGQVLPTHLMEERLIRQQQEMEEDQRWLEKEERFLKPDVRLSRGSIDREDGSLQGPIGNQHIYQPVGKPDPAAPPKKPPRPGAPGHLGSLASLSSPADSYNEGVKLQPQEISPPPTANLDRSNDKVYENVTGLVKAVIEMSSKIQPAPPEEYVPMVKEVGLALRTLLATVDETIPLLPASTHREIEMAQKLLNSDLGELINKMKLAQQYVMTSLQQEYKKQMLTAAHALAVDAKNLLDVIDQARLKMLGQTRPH
The test system of test [12] is Fibrinogen (Alexa647-labelled). Kind of test: fibrinogen binders on compound microarrays, profiling panel, artefact control for SMM control-protein annotation, biochemical, small-molecule microarray, 635/667 nm fluorescence (AID 1131).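 Note: z-score merges 667 nm fluorescence with per-spot signal-to-noise over triplicate slides.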 To be noted: fibrinogen-A647 binding fluorescence, higher = more signal.
Test [13] has as its target Follistatin (Homo sapiens) (UniProt P19883). Put plainly: follistatin binders on small-molecule microarrays, primary screen, biochemical, small-molecule microarray, 635/667 nm fluorescence (AID 1132). To be noted: FST binding, 635 nm fluorescence, higher = more signal.
The target in test [14] is Fibroblast growth factor 2 (Homo sapiens) (UniProt P09038). Kind of test: FGF2 binders on small-molecule microarrays, primary screen, biochemical, small-molecule microarray, 635/667 nm fluorescence (AID 1133). The settings on record: small-molecule microarray binding, FGF2, fluorescence 635/667; higher = more signal.
Fibroblast growth factor 2 (Homo sapiens), sequence (P09038 whole entry, looked up): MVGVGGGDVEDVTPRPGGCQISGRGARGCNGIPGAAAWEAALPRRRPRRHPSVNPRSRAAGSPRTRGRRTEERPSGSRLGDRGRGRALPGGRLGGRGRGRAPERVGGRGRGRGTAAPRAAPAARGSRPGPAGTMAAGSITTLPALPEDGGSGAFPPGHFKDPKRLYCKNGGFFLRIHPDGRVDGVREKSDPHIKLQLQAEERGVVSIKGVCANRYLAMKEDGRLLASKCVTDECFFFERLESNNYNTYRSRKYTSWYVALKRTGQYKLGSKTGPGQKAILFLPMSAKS
Test [15] can be described thus: mitochondrial membrane potential change in A549 cells, profiling panel, cell-based, JC-1 fluorescence, basal, 24 h, 100 nL (AID 1138).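 Note: A549 lung adenocarcinoma cells under basal conditions with no added stimulus; test concentration not given here.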 The settings on record: higher = more signal.
The test system of the next test is Lefty1. Kind of test: Lefty1 binders on small-molecule microarrays, primary screen, biochemical, small-molecule microarray, 635/667 nm fluorescence (AID 1139). To be noted: small-molecule microarray binding, fluorescence 635/667; higher = more signal.
Test [16] has as its system wheat germ agglutinin (Triticum aestivum), Alexa647-labelled. Kind of test: wheat germ agglutinin binders on compound microarrays, profiling panel, artefact control for SMM control-protein annotation, biochemical, small-molecule microarray, 635/667 nm fluorescence (AID 1140).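 Note: score merges 667 nm feature emission with signal to noise over triplicate slides.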 The settings on record: WGA-A647 binding, 635 nm fluorescence, higher = more signal.
The target of test [17] is Luciferin 4-monooxygenase (Photinus pyralis) (UniProt P08659). Put plainly: firefly luciferase enzyme inhibitors, primary screen, biochemical, luminescence, purified enzyme, 2006 set (AID 1141).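 Note: cell-free assay with purified firefly luciferase at 100 ng per well in PBS; test concentration not given here.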 The settings on record: SteadyGlo luminescence, 30 min, higher = more signal, called active from +8 up or from −8 down.
Luciferin 4-monooxygenase (Photinus pyralis), sequence (P08659 whole entry, looked up): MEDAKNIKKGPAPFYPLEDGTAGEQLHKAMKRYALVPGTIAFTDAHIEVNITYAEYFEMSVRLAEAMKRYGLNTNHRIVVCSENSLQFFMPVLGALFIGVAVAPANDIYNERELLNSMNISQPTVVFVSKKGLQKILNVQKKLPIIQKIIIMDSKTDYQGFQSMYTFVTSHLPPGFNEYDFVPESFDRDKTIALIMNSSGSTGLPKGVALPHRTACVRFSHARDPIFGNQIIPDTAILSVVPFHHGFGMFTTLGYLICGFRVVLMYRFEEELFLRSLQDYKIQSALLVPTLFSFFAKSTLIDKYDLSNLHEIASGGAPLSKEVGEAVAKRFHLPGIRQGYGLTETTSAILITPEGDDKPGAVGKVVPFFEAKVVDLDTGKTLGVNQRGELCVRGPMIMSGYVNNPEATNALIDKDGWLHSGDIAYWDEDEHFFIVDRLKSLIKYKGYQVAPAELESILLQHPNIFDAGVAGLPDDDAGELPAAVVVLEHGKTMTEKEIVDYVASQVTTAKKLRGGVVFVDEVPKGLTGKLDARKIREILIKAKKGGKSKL

Albumin (Bos taurus), sequence (P02769 whole entry, looked up): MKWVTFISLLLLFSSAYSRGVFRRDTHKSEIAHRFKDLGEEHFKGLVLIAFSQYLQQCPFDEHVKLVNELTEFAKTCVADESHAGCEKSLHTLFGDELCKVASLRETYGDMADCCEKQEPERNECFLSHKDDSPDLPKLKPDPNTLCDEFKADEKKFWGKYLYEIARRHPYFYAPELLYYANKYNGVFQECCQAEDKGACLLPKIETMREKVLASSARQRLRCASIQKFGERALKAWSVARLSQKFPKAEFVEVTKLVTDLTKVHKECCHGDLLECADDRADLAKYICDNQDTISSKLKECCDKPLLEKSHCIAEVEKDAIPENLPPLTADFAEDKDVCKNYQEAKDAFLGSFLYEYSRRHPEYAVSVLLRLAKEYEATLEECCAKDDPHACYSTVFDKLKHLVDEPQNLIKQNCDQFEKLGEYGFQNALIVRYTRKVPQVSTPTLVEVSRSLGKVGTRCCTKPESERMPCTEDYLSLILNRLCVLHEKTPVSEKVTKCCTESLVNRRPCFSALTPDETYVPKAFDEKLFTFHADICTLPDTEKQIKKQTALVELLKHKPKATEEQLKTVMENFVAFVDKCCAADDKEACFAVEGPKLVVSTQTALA
Concanavalin-A (Canavalia ensiformis), sequence (P02866 whole entry, looked up): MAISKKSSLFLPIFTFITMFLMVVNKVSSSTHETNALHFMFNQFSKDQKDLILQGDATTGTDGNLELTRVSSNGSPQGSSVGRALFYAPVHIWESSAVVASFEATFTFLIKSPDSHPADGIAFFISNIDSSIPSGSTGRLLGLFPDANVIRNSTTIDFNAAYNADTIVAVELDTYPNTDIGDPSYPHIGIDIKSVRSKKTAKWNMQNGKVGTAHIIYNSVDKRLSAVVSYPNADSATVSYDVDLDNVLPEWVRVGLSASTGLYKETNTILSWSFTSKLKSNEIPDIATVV
Follistatin (Homo sapiens), sequence (P19883 whole entry, looked up): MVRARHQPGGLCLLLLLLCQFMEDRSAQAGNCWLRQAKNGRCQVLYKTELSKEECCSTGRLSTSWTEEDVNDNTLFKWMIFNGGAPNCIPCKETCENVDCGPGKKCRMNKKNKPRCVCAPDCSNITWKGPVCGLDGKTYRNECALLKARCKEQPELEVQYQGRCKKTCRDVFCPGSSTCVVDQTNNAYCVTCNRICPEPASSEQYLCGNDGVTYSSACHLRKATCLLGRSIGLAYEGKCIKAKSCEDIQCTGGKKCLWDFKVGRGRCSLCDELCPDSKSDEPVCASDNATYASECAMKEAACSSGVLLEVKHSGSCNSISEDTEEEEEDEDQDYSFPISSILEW

Consider `CC(C)(C)OC(=O)CC[C@@]12N=C(c3ccc(OCCCO)cc3)O[C@@H]1c1ccccc1CN(Cc1ccccc1)C2=O`, for which the composite z-score with Albumin (Bos taurus) was -0.478; in [2], 0.0026; in test [3], -0.11; in [4], 0.418; in test [5], 1.73; in test [6], -0.0961. The composite z-score with Sam68 (KHDRBS1) is 1.31; in test [7], -0.0229; in [8] it was 1.1; in test [9], 2.46; in [10], 1.18; in test [11], 1.36. The composite z-score in [12] was determined as 0.357; in test [13], 1.32; in test [14], 1.43; in the test on Lefty1 it was 0.377; in test [16], 0.438. In addition, the composite Z-score in test [1] is 0.976 (inactive). In addition, the z-score in test [15] was 1.09; in test [17] it was -1.59 (inactive).

With `CN(C)CCCC[C@@H]1NC(=O)[C@@H]2C[C@H](C(=O)NCCCCCNC(=O)CS)[C@H](c3cccc(OCCO)c3)N2C1=O`, the composite z-score with Albumin (Bos taurus) was 0.786; in test [2], -0.15; in test [3], -0.167; in [4] it was 0.82; in test [5], 0.356; in test [6], 0.303. The composite z-score in the test on Sam68 (KHDRBS1) amounted to 0.528; in test [7], 0.728; in [8] it was 0.65; in test [9] it was 2.04; in test [10], 0.05; in [11], 0.387. The composite z-score in test [12] amounted to 0.119; in test [13] it was 1.49; in test [14] it was 1.65; in the test with Lefty1, 1.45; in [16] it was 0.626. Moreover, the composite Z-score in [1] is 1.6 (inactive). In addition, the z-score in test [15] is 0.43; in test [17], -0.673 (inactive).

Turning to `COc1ccc([Si](C)(C)[C@H]2[C@H](CC(=O)N3Cc4ccccc4C[C@H]3CO)O[C@@]3(C(=O)N(Cc4cccc(N5C(=O)COc6ccccc65)c4)c4ccccc43)[C@@H]2C)cc1`, the composite z-score was -0.534 in the test with Albumin (Bos taurus); 0.0297 in test [2]; -0.102 in test [3]; 0.635 in [4]; 1.97 in test [5]; -0.245 in test [6]. The composite z-score with Sam68 (KHDRBS1) stood at 1.02; in [7] it was 1.38; in [8] it was 1.16; in test [9], 1.57; in test [10], 0.671; in [11] it was 0.81. For the same compound, the composite z-score in test [12] was found to be 0.585; in [13], 1.17; in test [14], 1.6; with Lefty1 it was 1.44; in test [16], 0.862. In addition, in test [1], the composite Z-score was 0.373 (inactive). In addition, the z-score is 0.388 in test [15] and -0.961 (inactive) in test [17].

Regarding `CO[C@H]1O[C@H](CO)[C@@H](OC(=O)CCc2ccccc2)[C@@H]2OC(=O)[C@H](Cc3ccccc3)C/C=C/C[C@@H](Cc3ccccc3)C(=O)O[C@@H]12`, the composite z-score with Albumin (Bos taurus) is -0.707; in test [2], -0.19; in [3] it was -0.0928; in [4], 0.746; in test [5], 0.75; in test [6], -0.662. Further, the composite z-score with Sam68 (KHDRBS1) is 0.506; in test [7] it was -0.845; in test [8] it was -1.04; in test [9], -0.13; in [10], -0.109; in test [11], 0.186. The composite z-score in test [12] was -0.565; in [13], -0.618; in [14] it was -0.38; in the test with Lefty1, -0.71; in test [16], -1.32. Further, the composite Z-score in [1] was 0.508 (inactive). Besides, the z-score was 1.01 in test [15] and -1.21 (inactive) in test [17].

In the case of `COCCCNC(=O)[C@@]1(Cc2ccccc2CN=[N+]=[N-])COC(c2ccc(OCCCO)cc2)=N1`, the composite z-score in the test with Albumin (Bos taurus) is 0.922; in [2], 0.248; in test [3], 0.0261; in [4], 0.673; in test [5], 2.83; in test [6] it was 0.413. In addition, the composite z-score with Sam68 (KHDRBS1) was 1.3; in [7], -2.16; in test [8], 1.13; in test [9] it was 2.69; in [10], 1.21; in test [11], 0.759. The composite z-score in test [12] was 0.479; in [13], 0.186; in [14], -0.742; with Lefty1, -0.713; in [16], 1.03. In [1], the composite Z-score was 0.536 (inactive). The figures for the z-score in test [15] and in test [17] were 1.79 and -1.59 (inactive), respectively.

For `COC(=O)c1c2oc(c1C(=O)OC)C(=O)N[C@@H](C(C)C)Cn1nncc1C1(CCCCC1)NC(=O)N[C@H](CO)CC2`, the composite z-score with Albumin (Bos taurus) was 0.543; in [2] it was -0.126; in test [3] it was -0.131; in [4] it was 0.86; in test [5], 0.942; in test [6], -0.162. For the same compound, the composite z-score in the test with Sam68 (KHDRBS1) is -0.0929; in [7], -0.573; in [8], 0.77; in [9], -0.614; in [10] it was -0.622; in test [11], 0.195. Also, the composite z-score in [12] was -1.26; in test [13], -0.238; in test [14] it was 0.0484; with Lefty1, 0.0278; in test [16], -0.719. For the same compound, the composite Z-score in test [1] was 0.559 (inactive). The z-score is 2.33 in test [15] and -1.25 (inactive) in test [17].

Consider `O=C1c2ccccc2[C@](Cc2ccccc2I)(C(=O)O)[C@H](c2ccc(CO)cc2)N1Cc1ccccc1Cl`, for which the composite z-score in the test with Albumin (Bos taurus) was 0.953; in test [2], -0.014; in [3] it was -0.0633; in [4], 0.608; in test [5] it was 2.24; in [6], 1.07. For the same compound, the composite z-score was 1.3 with Sam68 (KHDRBS1); -0.912 in [7]; 0.944 in test [8]; 1.99 in [9]; 1.19 in [10]; 1.04 in test [11]. The composite z-score in test [12] is -0.113; in [13], 0.0645; in test [14], -0.354; with Lefty1 it was 0.0911; in test [16], 0.507. The composite Z-score in [1] is 1.61 (inactive). The results for the z-score in test [15] and in [17] were 0.712 and -1.28 (inactive), respectively.

On to `CCCCCN1CC=CC23O[C@@H]4/C=C\CCC(C)OC(=O)C4[C@H]2C(=O)N(CCCO)[C@@H]3C1=O` (stereo not given in full), for which the composite z-score was -1.27 with Albumin (Bos taurus); -0.357 in [2]; -0.161 in [3]; 0.97 in [4]; 0.1 in test [5]; 1.62 in test [6]. For the same compound, the composite z-score in the test with Sam68 (KHDRBS1) was -0.237; in test [7], -1.15; in test [8], -0.521; in test [9], -1.7; in [10], -0.719; in [11], -0.249. Besides, the composite z-score is -1.63 in test [12]; -1.3 in test [13]; -0.965 in test [14]; -1.2 in the test on Lefty1; -1.08 in test [16]. In test [1], the composite Z-score is 0.58 (inactive). Further, the z-score in test [15] is 0.684; in test [17] it was -0.637 (inactive).
